# A selection: hits, their analogues and other compounds. The true share with any hit is near 12%.
# BAZ2B block – qHTS Assay for Inhibitors of BAZ2B. Bromodomain adjacent to zinc finger domain protein 2B (Homo sapiens), Q9UIF8. 4.4% of 360,000 active. Potency, µM (series often up to 114 µM), inactives show at the highest dose activity change, negative = inhibition, actives largely listed as inhibitors. AlphaScreen BAZ2B-H3K14Ac peptide displacement; further: potency means the concentration at half of the fitted maximal effect; on the % scale 0 is the no-effect control and ±100 the full control effect; nearly all actives have a fitted effect of over 60% in size
# Target sequence (Q9UIF8 whole entry, looked up, the tested form may be a part): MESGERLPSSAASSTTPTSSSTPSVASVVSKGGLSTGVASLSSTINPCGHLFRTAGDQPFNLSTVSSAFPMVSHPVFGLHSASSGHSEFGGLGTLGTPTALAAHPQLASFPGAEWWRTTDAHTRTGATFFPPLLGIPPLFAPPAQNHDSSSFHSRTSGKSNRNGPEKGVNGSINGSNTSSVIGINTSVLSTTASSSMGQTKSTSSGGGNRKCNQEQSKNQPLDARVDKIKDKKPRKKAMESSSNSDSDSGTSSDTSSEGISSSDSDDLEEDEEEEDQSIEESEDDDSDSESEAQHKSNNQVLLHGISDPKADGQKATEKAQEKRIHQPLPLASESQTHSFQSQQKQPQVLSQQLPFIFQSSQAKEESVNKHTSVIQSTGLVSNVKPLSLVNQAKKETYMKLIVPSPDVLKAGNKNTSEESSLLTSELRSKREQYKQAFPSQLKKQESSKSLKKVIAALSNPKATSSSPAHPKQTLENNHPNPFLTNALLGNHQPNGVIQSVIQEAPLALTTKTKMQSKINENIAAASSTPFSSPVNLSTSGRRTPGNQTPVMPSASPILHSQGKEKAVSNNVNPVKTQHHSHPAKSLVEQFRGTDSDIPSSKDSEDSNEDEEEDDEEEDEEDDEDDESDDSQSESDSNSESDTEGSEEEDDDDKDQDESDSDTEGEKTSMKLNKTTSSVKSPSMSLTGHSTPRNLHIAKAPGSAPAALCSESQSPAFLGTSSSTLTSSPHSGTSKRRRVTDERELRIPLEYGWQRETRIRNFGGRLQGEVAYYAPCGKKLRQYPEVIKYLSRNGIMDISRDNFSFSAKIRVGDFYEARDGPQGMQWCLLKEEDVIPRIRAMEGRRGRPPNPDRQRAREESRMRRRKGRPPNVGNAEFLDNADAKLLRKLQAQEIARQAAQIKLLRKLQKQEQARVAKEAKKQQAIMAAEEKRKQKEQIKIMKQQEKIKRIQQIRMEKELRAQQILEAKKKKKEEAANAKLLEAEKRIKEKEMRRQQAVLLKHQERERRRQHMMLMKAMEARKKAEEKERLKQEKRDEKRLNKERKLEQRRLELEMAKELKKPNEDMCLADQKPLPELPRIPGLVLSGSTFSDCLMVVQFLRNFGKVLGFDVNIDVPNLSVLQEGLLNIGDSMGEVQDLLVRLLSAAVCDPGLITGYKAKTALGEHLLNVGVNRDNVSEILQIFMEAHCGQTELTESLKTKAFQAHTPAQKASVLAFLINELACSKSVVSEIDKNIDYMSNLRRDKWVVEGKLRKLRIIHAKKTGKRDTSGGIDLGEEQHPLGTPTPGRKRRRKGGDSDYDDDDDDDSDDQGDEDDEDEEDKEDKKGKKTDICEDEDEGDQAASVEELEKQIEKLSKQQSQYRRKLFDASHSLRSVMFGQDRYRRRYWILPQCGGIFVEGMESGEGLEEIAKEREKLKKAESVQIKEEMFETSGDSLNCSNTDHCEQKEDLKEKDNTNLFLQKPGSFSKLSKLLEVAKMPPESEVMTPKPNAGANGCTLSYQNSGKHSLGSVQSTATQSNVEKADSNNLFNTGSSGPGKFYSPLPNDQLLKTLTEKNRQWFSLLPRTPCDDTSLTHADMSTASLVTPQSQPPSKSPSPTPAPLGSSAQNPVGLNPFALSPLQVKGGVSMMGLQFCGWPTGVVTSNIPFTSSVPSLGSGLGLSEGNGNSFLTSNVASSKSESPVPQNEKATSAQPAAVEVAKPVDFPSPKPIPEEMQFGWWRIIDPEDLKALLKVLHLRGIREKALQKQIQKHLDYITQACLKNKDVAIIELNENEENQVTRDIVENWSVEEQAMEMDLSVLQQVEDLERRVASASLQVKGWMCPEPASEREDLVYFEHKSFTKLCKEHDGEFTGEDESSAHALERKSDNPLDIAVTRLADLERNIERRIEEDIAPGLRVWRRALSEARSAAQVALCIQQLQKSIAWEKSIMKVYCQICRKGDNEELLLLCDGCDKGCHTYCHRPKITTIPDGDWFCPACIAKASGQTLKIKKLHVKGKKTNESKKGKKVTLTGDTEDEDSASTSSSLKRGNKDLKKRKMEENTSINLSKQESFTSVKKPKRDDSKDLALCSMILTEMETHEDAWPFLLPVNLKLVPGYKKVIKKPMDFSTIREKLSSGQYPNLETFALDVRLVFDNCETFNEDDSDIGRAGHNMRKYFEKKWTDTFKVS
#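 Inhibition is scored as reduced AlphaScreen emission. The BAZ2B/b-H3(5-23)K14Ac complex (50 nM each) in PBS pH 7.4, 0.01% Tween-20 meets compound (up to 110 uM) for 30 min at RT before bead addition.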
# PLK1 PBD block – qHTS for Inhibitors of PLK1-PDB (polo-like kinase 1 - polo-box domain): Primary Screen; Plk1 PBD binding of FITC phosphopeptide, fluorescence polarization; Potency, µM, inactives show max response, negative = inhibition, most hits filed as inhibitors; AID 720504, 2013; 2.8% of 360,000 active; further: potency means the concentration at half of the fitted maximal effect; series mostly up to about 57 µM; on the % scale 0 is the no-effect control and ±100 the full control effect; nearly all actives have a fitted effect of over 65% in size
# HP1b chromo inh – HTS for Inhibitors of HP1-beta Chromodomain Interactions with Methylated Histone Tails; Chromobox protein homolog 1 (Homo sapiens), P83916; AlphaScreen HP1-beta / biotin-H3K9me3 peptide binding; Potency, µM (titrated, usually from 114 µM), without a hit: top-dose activity change, negative = inhibition, usual class: inhibitors; 0.56% of 390,000 active; AID 540317, 2011; further: potency means the concentration at half of the fitted maximal effect; nearly all actives have a fitted effect of over 70% in size
#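 HP1-beta protein (50 nM final) preincubated 30 min at room temperature with biotinylated H3(1-18)K9me3 peptide (50 nM) in PBS pH 7.4, 0.01% Tween-20, then compound added for 30 min. AlphaScreen streptavidin donor/nickel chelate acceptor beads (10 ug/mL final), 30 min dark, luminescence read.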
# G9a inh – qHTS Assay for Inhibitors of Histone Lysine Methyltransferase G9a; Potency, µM (doses to about 102 µM), inactives show top-dose activity, negative = inhibition, most hits filed as inhibitors; G9a H3K9 monomethylation, AlphaScreen, 2 h; Histone-lysine N-methyltransferase EHMT2 (Homo sapiens), Q96KQ7; 8.8% of 350,000 active; AID 504332, 2011; further: potency means the concentration at half of the fitted maximal effect; on the % scale 0 is the no-effect control and ±100 the full control effect; nearly all actives have a fitted effect of over 75% in size
#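 Using a bead-based AlphaScreen, monomethylated H3K9 product from 2 h room-temperature reactions (G9a 20 nM, peptide 500 nM, SAM 20 uM) was detected with 0.5 ug/mL rabbit anti-H3K9me1 antibody.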
# JMJD2A Tudor inh – qHTS Assay for Inhibitors of JMJD2A-Tudor Domain. AlphaScreen JMJD2A-Tudor / H3K4me3 peptide binding. Potency, µM (highest dose often 114 µM), without a hit: at the highest dose activity change, negative = inhibition, hits mostly inhibitors. Lysine-specific demethylase 4A (Homo sapiens), O75164. 4.4% of 390,000 active; further: potency means the concentration at half of the fitted maximal effect; on the % scale 0 is the no-effect control and ±100 the full control effect; nearly all actives have a fitted effect of over 50% in size
# PI5P4Ka inh – qHTS for Inhibitors of phosphatidylinositol 5-phosphate 4-kinase (PI5P4K) | 1.2% of 330,000 active | PI5P4Kalpha enzyme, ADP-Glo luminescence, 60 min; active compounds read low | max response, % | Phosphatidylinositol 5-phosphate 4-kinase type-2 alpha (Homo sapiens), P48426; active means max response of -50% or lower; inconclusive means between -30% and -50%; inactive means -30% or higher; further: value at the top dose of about 77 µM; on the % scale 0 is the no-effect control and ±100 the full control effect
#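 qHTS, 1536-well: enzyme/substrate mix, compound by pin tool, 5 microM ATP final; RT 60 min; ADP-Glo reagents 1 (45 min) then 2 (30 min); luminescence.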
# The depositor's hits bear a star; ? = inconclusive; nt = not tested or not shown; [ ] = remark or other dose. Unless noted, the call rests on the fitted dose curve; in most records, active means well fitted curve in the direction sought with a large enough effect; inconclusive means small, poorly fitted or top-dose-only effect, or another doubt; inactive means no such curve, though single readings can be large; an effect the other way counts as inactive or inconclusive.
SMILES,BAZ2B block,PLK1 PBD block,HP1b chromo inh,G9a inh,JMJD2A Tudor inh,PI5P4Ka inh
Cc1ccc(OCc2n[nH]c(=S)n2-c2ccc(Br)cc2)cc1,-33%,-17%,2%,2%[0.501 µM],-35%,-8
C[C@H]1CN=C(Nc2ccccc2)N1CC1CCCCC1,0%,-1%,45%,14%,-18%,2
COc1ccc(OC)c(/C=N/NC(=O)CN2CCSCC2)c1,56µM*,-5%,?,?,5.6µM*,-4
COCCNC(=O)Cn1nc(C)c2c(C)n(-c3ccc(C)cc3)nc2c1=O,10%,nt,60%,1%[59 µM],3%,nt
S=c1[nH]nc(Cc2c[nH]c3ccccc23)o1,-4%,-15%,13%,1.6µM*,79µM*,nt
c1ccc2c(OCCCN3CCCCCC3)cccc2c1,56µM*,-21%,?,nt,22µM*,-16
Clc1ccccc1-c1nccc(NCc2ccccc2)n1,nt,nt,nt,14%[0.501 µM],nt,nt
COc1cccc(NC(=O)Cn2c(=O)c3cccn3c3ccc(F)cc32)c1,-12%,nt,39%,-4%[59 µM],-8%,nt
COc1cccc(OC)c1OCC(C)CNCC1CCCO1 (stereo unspecified),?,-6%,71µM*,?,3.5µM*,nt
O=C(CC(c1ccco1)C1CCCCC1=O)c1ccco1 (stereo unspecified),?,-7%,26%,56µM*,-26%,0
NC(=S)NCCCC(N)C(=O)O (stereo unspecified),nt,nt,nt,8.9µM*,nt,nt
COc1cc2oc(=O)cc(-c3ccc(-c4cccc(N)c4)cc3)c2c(OC)c1OC,nt,nt,nt,28µM*,nt,nt
CC(C)NCCOCCOc1ccc(Cl)cc1Br,?,-3%,-18%,?,3.2µM*,-2
O=C(COC(=O)CCSc1ccc(Cl)cc1)NCc1ccco1,?,-11%,23%,-19%,-20%,3
O=C(C1CCCO1)N1CCN(C(c2ccccc2)c2ccccc2)CC1 (stereo unspecified),3%,-2%,22%,8.9µM*,-4%,nt
COC(=O)C1(Cc2ccc(O)cc2)OC(=O)C(O)=C1c1ccc(O)cc1 (stereo unspecified),79µM*,-18%,-26%,?,56µM*,?
COc1ccc(-c2ccc(C(=O)NCc3ccc(N4CCN(C)CC4)cc3)c3occc23)c(C)c1,nt,-2%,nt,nt,nt,6
c1ccc(Nc2ccccc2)cc1,-2%,-3%,28%,?,-13%,-2
OC[C@@H](O)C(O[C@@H]1O[C@@H](CO)[C@H](O)[C@H](O)[C@H]1O)[C@H](O)[C@@H](O)CO (stereo partly specified),nt,nt,nt,24%[59 µM],nt,nt
COc1ccc(N2CCN(C(=O)C3CCCN(S(=O)(=O)c4ccc(C)cc4)C3)CC2)cc1 (stereo unspecified),40µM*,4%,?,?,-30%,-5
O=C(COC(=O)/C=C/c1ccccc1)NNC(=O)c1ccc([N+](=O)[O-])cc1,3%,-2%,32%,16%,0%,-1
CC(C)c1ccc(CNn2cnnc2)cc1,0%,27µM*,26%,-19%,?,-5
COc1ccc(NC(=O)CN(C)C(=O)c2cccc(S(=O)(=O)N3CCN(C)CC3)c2)cc1,-5%,-10%,3%,7%[0.501 µM],-19%,0
Cc1ccc(-n2c(SCC(N)=O)nnc2-c2ccc(S(=O)(=O)N3CCCCC3)cc2)c(C)c1,-1%,-9%,7%,40µM*,?,nt
COc1ccc(/C=C2\CCC/C(=C\C=N\N(C)C)C2=O)cc1,32µM*,10%,?,?,32µM*,-1
SMILES,BAZ2B block,PLK1 PBD block,HP1b chromo inh,G9a inh,JMJD2A Tudor inh,PI5P4Ka inh
Cc1ccc(S(=O)(=O)NC(CC(=O)N2CCOCC2)c2ccco2)cc1 (stereo unspecified),12%,30µM*,-1%,-33%[59 µM],-28%[11.4 µM],2
C=CCOc1c(Cl)cc(CNCCCN2CCOCC2)cc1OC,-37%,21µM*,64%,?,?,-24
CC(C)ON([C@@H](C(=O)NO)C(C)C)S(=O)(=O)c1ccc(-c2ccccc2)cc1,nt,nt,nt,0%[59 µM],nt,nt
Cc1ccc(S(=O)(=O)Oc2ccc(/C=C3\C(=N)N4N=C(S(C)(=O)=O)SC4=NC3=O)cc2)cc1,50µM*,15µM*,-9%[57 µM],13µM*,35µM*,-57*
COc1ccc(NC(=O)CS(=O)c2cccc(C(F)(F)F)c2)cc1 (stereo unspecified),-1%,-3%,24%,nt,-22%,-2
Cc1ccc(OCC(=O)Nc2ccccc2N2CCCC2)c(C)c1,71µM*,-13%,13%,-8%[12.7 µM],-33%,11
Cn1cc(SCC(=O)N2CCN(c3ccccc3)CC2)c2ccccc21,?,-15%,-3%,40µM*,?,-2
Cc1nc2ncnn2c(C)c1CCC(=O)N1CCN(c2ccccc2)CC1,-8%,nt,30%,-19%[59 µM],-5%,nt
CNC(=S)N1N=C(c2cccs2)CC1c1ccc(F)cc1 (stereo unspecified),5%,-3%,108%,6%[0.501 µM],11%,3
O=C(NCc1ccco1)C12CN(Cc3ccccc3)CC1C(c1cccc([N+](=O)[O-])c1)=NO2 (stereo unspecified),?,-17%,-7%,45µM*,?,-26
CCOc1ccc(NC(=O)CN(C)C(=O)CC2OC(=O)c3ccccc32)cc1OCC (stereo unspecified),-6%,-4%,23%,0%,-5%,-9
COc1ccc(Cl)cc1NC(=O)CN(C)C(=O)c1cccc2cccnc12,nt,-8%,23%,nt,-21%,-1
Cn1cc(-c2nc3cnc(N4CCNCC4)nc3n(C3CC3)c2=O)c2ccccc21,nt,nt,nt,-13%[0.501 µM],nt,nt
COc1ccc(NC2SC(=O)N(CC(=O)O)C2=O)cc1 (stereo unspecified),-28%,-22%,8%,40µM*,79µM*,-15
CCOc1ccc(NC(=O)CSc2nc3ccsc3c(=O)n2C(C)CC)cc1 (stereo unspecified),2%,nt,46%,8%[59 µM],3%,nt
CCCCCn1c(CN2CC(C)OC(C)C2)nc2c1c(=O)n(C)c(=O)n2C (stereo unspecified),7%,-2%,35%,40µM*,2%,1
COc1cc(C(=O)N(Cc2ccccn2)CC2CCCO2)cc(OC)c1OC (stereo unspecified),56µM*,-7%,-17%,-39%[12.7 µM],18µM*,nt
CCc1ccc(-c2nc(CS(=O)CC(=O)NCc3ccccc3)c(C)o2)cc1 (stereo unspecified),-15%,?,23%,28µM*,-12%,-14
Cc1ccc(NC(=O)CN(C)CC(=O)Nc2ccccc2Oc2ccccc2)cc1,25µM*,-1%,18µM*,35µM*,3.5µM*,6
CC(C)CC1=NN(C(=O)c2cccnc2)C(O)(C(F)(F)F)C1 (stereo unspecified),9%,-9%,42%,65%[59 µM],-3%,-2
